# The list is not random: actives were taken first. Their share in the collection is about 5.1%.
# TMEM16A act = TMEM16A chloride channel activators or potentiators, primary screen, cell-based, HTS; B-score at 10 µM; 0.3% of 340,000 active; HEK293 TMEM16A/YFP-H148Q/I152L, iodide quench fluorescence; stronger effect = lower value; Anoctamin-1 (Mus musculus), Q8BHY3; AID 623877, 2012;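 active means fluorescence-ratio B-score plate-corrected deviation score at least 3 library SD below zero, with starting fluorescence score within 5 deviations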;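 further: channel opened by trigger with iodide after compound preincubation; score built on the fluorescence ratio of max minus min over baseline; more negative score means more quench and so TMEM16A activation or potentiation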
# Target sequence (Q8BHY3 whole entry, looked up): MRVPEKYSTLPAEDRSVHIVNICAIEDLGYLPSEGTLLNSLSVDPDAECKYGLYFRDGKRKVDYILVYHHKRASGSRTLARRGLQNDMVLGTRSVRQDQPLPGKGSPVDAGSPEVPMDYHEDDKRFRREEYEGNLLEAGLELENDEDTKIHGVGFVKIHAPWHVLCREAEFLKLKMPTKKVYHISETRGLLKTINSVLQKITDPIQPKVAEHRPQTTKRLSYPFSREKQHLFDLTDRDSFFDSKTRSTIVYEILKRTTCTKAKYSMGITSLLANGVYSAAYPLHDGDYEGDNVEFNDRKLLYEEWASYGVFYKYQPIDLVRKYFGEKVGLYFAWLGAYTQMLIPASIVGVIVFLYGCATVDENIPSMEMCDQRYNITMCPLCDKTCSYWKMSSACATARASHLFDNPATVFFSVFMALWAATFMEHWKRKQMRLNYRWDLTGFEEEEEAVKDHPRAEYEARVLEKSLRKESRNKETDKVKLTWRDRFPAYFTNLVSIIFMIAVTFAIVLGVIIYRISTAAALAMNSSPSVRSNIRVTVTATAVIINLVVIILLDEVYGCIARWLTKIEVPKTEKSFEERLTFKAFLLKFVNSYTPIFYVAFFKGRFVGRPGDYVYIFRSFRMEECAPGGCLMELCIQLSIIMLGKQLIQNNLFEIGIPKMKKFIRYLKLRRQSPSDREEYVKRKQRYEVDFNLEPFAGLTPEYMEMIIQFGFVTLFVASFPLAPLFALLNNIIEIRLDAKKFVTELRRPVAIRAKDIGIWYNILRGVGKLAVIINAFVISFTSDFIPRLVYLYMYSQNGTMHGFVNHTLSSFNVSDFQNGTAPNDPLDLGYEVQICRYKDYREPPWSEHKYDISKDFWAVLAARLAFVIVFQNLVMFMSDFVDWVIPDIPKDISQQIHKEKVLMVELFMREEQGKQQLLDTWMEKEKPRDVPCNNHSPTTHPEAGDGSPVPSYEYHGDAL
# CRFR2-BP ag = agonists of CRF-BP/CRF-R2 complex, primary screen, cell-based, HEK293, calcium dye fluorescence, uHTS; 0.46% of 350,000 active; activation, % at 13.2 µM; calcium dye fluorescence (FLIPR); percent of saturating CRF peptide response; AID 588473, 2011; CRF-binding protein / CRF receptor 2 complex (human);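 active means activation of at least 50%, plus an integration ratio under a set limit after plate pattern correction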;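 further: plate controls were neutral control wells without compound for no effect and CRF at EC100 for full effect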
# TMEM16A inh = TMEM16A chloride channel inhibitors, primary screen, cell-based, HTS; Anoctamin-1 (Mus musculus), Q8BHY3; HEK293 TMEM16A/YFP iodide influx fluorescence, ionomycin; normalized B-score (activity score, 25-100; higher = stronger inhibition) at 10 µM; 1.2% of 310,000 active; AID 588511, 2011;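 active means ratio plate-corrected score three or more library SD toward inhibition, starting fluorescence score within five deviations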;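 further: score derived from kinetic fluorescence span divided by baseline fluorescence per well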
# GRIN3A LBD mod = binders of NR3A ligand-binding domain, primary screen, biophysical, differential scanning fluorimetry, uHTS; Glutamate receptor ionotropic, NMDA 3A (GRIN3A) ligand-binding domain; NR3A LBD differential scanning fluorimetry, Tm shift; 0% = protein alone, 100% = glycine-bound protein; Tm shift relative to glycine control, % at 25 µM; 2.5% of 340,000 active;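 active means melting temperature shift of at least 10% of the positive control shift, at one fixed dose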
# MPTP block = mitochondrial permeability transition pore inhibitors, primary screen, biochemical, isolated mouse mitochondria, absorbance. Ca2+ swelling absorbance, 30 min. inhibition, % at 10 µM. 1.4% of 360,000 active. AID 602449, 2012;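 active means inhibition of 50% or more, scaled per plate between neutral and stimulator controls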;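 further: 0% = DMSO wells given calcium and 100% = 1 mM EGTA wells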
# CRFBP-R2 block = antagonists of CRF-BP/CRF-R2 complex, primary screen, cell-based, HEK293, calcium dye fluorescence, uHTS. CRF-induced calcium fluorescence. inhibition, % at 11.8 µM. 0.59% of 350,000 active. AID 588475, 2011;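 active means inhibition of the ligand-induced calcium signal above about 50% at the single tested concentration, limit read from the data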
# * marks the source's active call; other numbers are inactive results; i = inactive; x = not tested or not shown; ! = not active in a repeat.
SMILES,TMEM16A act,CRFR2-BP ag,TMEM16A inh,GRIN3A LBD mod,MPTP block,CRFBP-R2 block
O=C(Nc1ccccc1)N1C(=O)C2(OCCO2)c2ccccc21,i,0,i,13*,-2,24
NCCCC[C@H]1CN=C(N)N1CC1CCCCC1,i,-1,i,1,2,0
COc1ccc(C2CC(c3cccs3)=NN2C(=O)c2ccccc2)cc1OC (configuration not stated),i,0,i,0,0,52*
CC(/C=C1\SC(=O)N(CC(=O)Nc2cccc(O)c2)C1=O)=C\c1ccccc1,i,1,i,19*,5,18
O=C1c2ccccc2-c2nnc(-c3ccc(O)cc3)cc21,i,-1,i,0,3,103*
CC1CCN(CC(=O)Nc2ccc(S(=O)(=O)N3CCC(C)CC3)cc2)CC1,i,1,i,-3,0,-18
CCOC(=O)C1CCN(C(=O)COC(=O)C2CCN(S(=O)(=O)c3ccc(C)c(C)c3)CC2)CC1,i,0,i,1,-2,-1
COc1ccccc1NC(=O)CSc1nnc2ccc(-c3ccccn3)nn12,i,-2,i,0,-2,-9
O=C(COc1ccc([N+](=O)[O-])cc1)Nc1ccc(S(=O)(=O)N2CCOCC2)cc1,i,2,i,0,1,-18
COCCn1c(-c2ccc(SC)cc2)nc2c1c(=O)[nH]c(=O)n2CC(C)C,i,-1,i,-1,0,3
C/C(=N\NC(=O)c1nnn(-c2nonc2N)c1CN(C)c1ccccc1)c1cccc(O)c1,i,0,i,5,0,-20
CSCCC(NS(=O)(=O)c1ccc2c(c1)oc(=O)n2C)C(=O)NCc1cccs1 (configuration not stated),i,0,i,-3,0,-7
C1=C[C@H]2CC[C@@H]1N(c1ccccc1)O2,i,-1,x,5,-1,4
Cc1cnc(C(=O)Nc2ccc(C)c(S(=O)(=O)N3CCCCCC3)c2)cn1,i,0,x,2,-2,-1
COC(=O)c1ccc(N2C(=O)c3ccc(OC)c(OC)c3C2=O)cc1,i,0,i,0,-5,-17
O=C(N/N=C/c1ccc(O)cc1)NC12CC3CC(CC(C3)C1)C2,i,-1,i,10*,0,-3
Cc1nc2scc(C)n2c(=O)c1S(=O)(=O)Nc1ccc(N2CCOCC2)cc1,i,3,i,0,1,-12
N=C1/C(=C\c2coc3ccccc3c2=O)C(=O)N=C2SC=CN12,i,181*,i,-3,37,-164
Cc1ccc(NC(=O)c2cccc(C(=O)Nc3ccc(C)cc3C(=O)O)c2)c(C(=O)O)c1,i,-1,i,25*,0,3
Clc1cccc(-c2cccc3nccn23)c1Cl,x,x,x,x,1,x
CC(C)Cn1c(SCC(=O)N2CCc3ccccc3C2)nc2cc(Cl)ccc2c1=O,i,-1,i,14*,16,118*
Cc1cc(Cl)ccc1OCCCC(=O)NNC(=O)c1ccccc1O,i,-1,i,-3,2,-6
CSc1ccc(NC(=O)CSc2nc3[nH]c(=O)cc(O)c3s2)cc1,i,5,x,14*,3,-2
O=C(COC(=O)C1CCN(S(=O)(=O)c2ccc3c(c2)OCCO3)CC1)NC1CCS(=O)(=O)C1 (configuration not stated),i,1,i,1,-1,115*
O=C(NC1CCCC1)C1c2ccccc2OCC(=O)N1Cc1ccc2c(c1)OCO2 (configuration not stated),x,x,x,x,1,x
SMILES,TMEM16A act,CRFR2-BP ag,TMEM16A inh,GRIN3A LBD mod,MPTP block,CRFBP-R2 block
O=C(NCc1cccs1)Nc1cccs1,i,-2,i,-2,0,-12
O=C(c1cc([N+](=O)[O-])ccc1N1CCOCC1)N1CCN(c2ccccc2)CC1,i,x,i,x,0,x
Cc1cc(C(F)(F)F)c2c(N)c(C(=O)NC3CC3)sc2n1,i,-2,i,4,2,8
O=[N+]([O-])c1ccc(S(=O)(=O)Nc2nc(-c3ccccc3)cs2)cc1,i,-4,100*,0,24,45
O=C(Nc1cc(C(F)(F)F)ccc1Cl)c1cccnc1,i,106*,i,2,3,-64
COC1=C/C(=C/c2c(N)n3nc(-c4ccc(C)cc4)sc3nc2=O)C=CC1=O,i,195*,x,7,0,-226
COc1ccc(N2CCN(C(=O)c3ccc4[nH]c(C)c(C)c4c3)CC2)cc1,i,0,i,1,0,-16
Cn1cc(Br)c(C(=O)NC(=S)Nc2ccc(S(N)(=O)=O)cc2)n1,-6.4*,-2,i,-2,0,2
Cc1nc2c(-c3ccc(F)cc3)cnn2c(N)c1-c1ccc(F)cc1,i,5,i,8,-2,-9
O=C(Nc1cccnc1)c1noc2c1CCCC2,i,1,i,11*,-1,-14
O=C(/C=C/c1cccs1)NC(=S)Nc1ccc(S(=O)(=O)Nc2ccccc2C(F)(F)F)cc1,i,1,i,27*,48,7
CSc1ccc(C=NNc2ccc(S(=O)(=O)Nc3ccccc3C(=O)O)cc2[N+](=O)[O-])cc1,i,0,x,9,49,20
CCOC(=O)N1CCN(S(=O)(=O)N2CCCC(C(=O)NCc3ccc(OC)cc3)C2)CC1 (configuration not stated),i,-1,i,0,-1,9
CC1=NN2C(=N)/C(=C\c3cc(C)n(-c4ccc(C)cc4)c3C)C(=O)N=C2S1,i,0,i,22*,9,-38
CN(C)c1ccc(C=C2C(=O)OC(C)(C)OC2=O)cc1,i,1,i,0,1,52*
CC(=O)N1CC[n+]2c(-c3ccc(Cl)cc3)csc21,i,-4,i,20*,1,-7
CC1(C)CC(=O)C=C(Nc2cccc(Cl)c2Cl)C1,i,1,i,1,1,-10
CSC1=NSC2=NC(=O)/C(=C\c3cccs3)C(=N)N12,i,0,100*,-16,6,20
O=C1N/C(=N\S(=O)(=O)c2ccccc2)S/C1=C\c1cc([N+](=O)[O-])ccc1O,i,55*,i,14*,0,-106

# Screening data: PubChem, several laboratories
